Laboratory results: PubChem BioAssay
The source made the active and inactive calls.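 How the source made its calls: active means fluorescence slope after compound addition differing from the mean of all screened samples at 99.7% confidence, in either direction; inactive means the rest.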

target: Alpha-2C adrenergic receptor (Homo sapiens) (UniProt P18825); test: modulators of alpha2C/GIRK thallium flux, primary screen, cell-based, HEK293 alpha2C/GIRK1/2 (AID 624); settings: thallium flux BTC fluorescence, at 10 µM, actives lie on both sides;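 further: slope of fluorescence ratio to pre-addition baseline per second over 15 to 24 s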
Sequence (P18825 whole entry, looked up): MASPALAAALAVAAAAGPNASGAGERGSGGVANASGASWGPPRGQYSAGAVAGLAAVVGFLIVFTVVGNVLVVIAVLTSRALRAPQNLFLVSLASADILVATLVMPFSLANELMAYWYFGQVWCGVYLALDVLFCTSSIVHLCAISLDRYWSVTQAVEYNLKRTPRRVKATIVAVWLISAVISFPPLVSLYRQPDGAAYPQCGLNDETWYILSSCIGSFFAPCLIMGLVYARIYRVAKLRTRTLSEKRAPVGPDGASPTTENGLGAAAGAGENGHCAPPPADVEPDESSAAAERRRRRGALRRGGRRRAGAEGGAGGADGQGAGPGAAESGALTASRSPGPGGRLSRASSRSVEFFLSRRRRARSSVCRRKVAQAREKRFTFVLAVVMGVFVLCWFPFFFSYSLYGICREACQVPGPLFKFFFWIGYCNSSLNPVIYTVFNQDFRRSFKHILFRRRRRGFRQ

slope, inactive:
CC(=O)Nc1cc2c(nc1C)nc(C)n2Cc1ccc(Br)cc1 0.00402
COc1ccc(C(C)N2CC34C=CC(O3)C(C(=O)OCC(C)C)C4C2=O)cc1 (stereo not given) 0.00626
COc1ccc2nc3oc(C(=O)NC4CCN(Cc5ccccc5)CC4)cc3cc2c1 0.00404
CN(C)c1ccc(-c2nn3c(-c4ccc(Cl)cc4Cl)nnc3s2)cc1 0.00528
COc1ccc(S(=O)(=O)NC(C)C(=O)Nc2cccc(C(C)=O)c2)cc1 (stereo not given) 0.00498
O=C(Nc1cccc2ccccc12)N1CCN(c2ccccc2)CC1 0.00612
O=c1ccc2cc3c([nH]c4ccc(Br)cc43)oc-2c1O 0.00638
CCCCSc1cc(C)nc2ncnn12 0.00349
CCN1C(=O)CC(N2CCC(Nc3ccc(F)cc3)CC2)C1=O (stereo not given) 0.00599
CCOc1ccccc1NC(=O)CCSc1nc2n[nH]c(C)c2c(=N)n1-c1ccccc1Cl 0.00336
c1ccc(-n2c(Sc3cnccn3)nnc2-c2cccs2)cc1 0.00525
C=C(C)Cn1c(N2CC(C)CC(C)C2)nc2c1c(=O)[nH]c(=O)n2C (stereo not given) 0.00499
CCC1(C(=O)OC)NC(c2cccc(F)c2)C2C(=O)N(C)C(=O)C21 (stereo not given) 0.00554
Cc1ccccc1-n1c(SCc2c(C)noc2C)nnc1-c1ccncc1 0.00424
COC(=O)C1=C(C)n2nnnc2NC1c1ccc(Cl)cc1 (stereo not given) 0.00153
